# ARNT TACC3 PPI: disruptors of ARNT/TACC3 protein interaction, primary screen, biochemical, AlphaScreen, single concentration; AlphaScreen His-ARNT PAS-B/GST-TACC3 binding, luminescence; TACC3 fragment carries E629A point mutation; inhibition, % at 9.99 µM; 390,000 tested, 0.66% active; AID 623870, 2012;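 active = mean inhibition of replicates at least 50% and at least half of replicates each reaching 50%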;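 note: 0% = complete ARNT plus TACC3 wells and 100% = ARNT alone without TACC3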
# HSP90 inh: HSP90 inhibitors, primary screen, cell lysate, luminescence. Heat shock protein HSP 90 (rabbit reticulocyte lysate; luciferase refolding). AID 1789, 2009. Rabbit reticulocyte lysate, luciferase refolding luminescence, 3 h. 290,000 tested, 0.91% active. inhibition, % at 5.6 µM;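 active = inhibition above the screen-wide mean plus 3 SD, computed separately per campaign, cut at about 16% in these data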;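 note: 0% = DMSO wells and 100% = 60 µM geldanamycin wells; inhibitors lower the luminescence because luciferase stays unfolded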
# HIF activator: HIF pathway transcriptional activators, primary screen, cell-based, U2OS HRE-luciferase, luminescence. U2OS HRE-luciferase reporter; normalized: DMSO 0%, desferrioxamine 100%. activation, % at 7.5 µM (by protocol). 300,000 tested, 0.32% active;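 active = mean activation of at least 10% of the iron chelator positive control signal, with at least half of replicates also reaching 10%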
# HSF1 inhib: HSF1 inhibitors in luciferase reporter cells, primary screen, cell-based, NIH3T3, luminescence; activity change, negative = inhibition, % at 7.5 µM (by protocol); NIH3T3-HGL HSE-luciferase, MG132-induced, luminescence 8 h; stronger effect = lower value; 300,000 tested, 0.77% active;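 active = more than half of replicate wells show activity change below -50%, luminescence cut by over half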;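 note: luciferase reports HSF-1 transcriptional activity via heat shock element; 0% = median of DMSO wells and -100% = zero luminescence signal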
# HSF-1 act: HSF-1 activators, primary screen, NIH3T3-HGL cells, MG132 stress, luminescence, single point; 300,000 tested, 1.7% active; NIH3T3-HGL HSF-1 luciferase reporter, 8 h; 100% = twice DMSO control signal; activation, % at 9 µM;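 active = mean replicate activation of at least 50% with a set share of replicates each reaching 50%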;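 note: 0% = median of the neutral control wells and 100% = twice that signal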
# An asterisk follows results filed as active; ? = inconclusive; nt = no result given; + = active, no number. A selection: hits, their analogues and other compounds. The true share with any hit is near 3.1%.
SMILES,ARNT TACC3 PPI,HSP90 inh,HIF activator,HSF1 inhib,HSF-1 act
Cc1c(/C=N/Nc2nc3ccccc3[nH]2)c2ccccc2n1C,10.0,3.2,7.8,263.2,331.9*
C[C@H](CO)N1C[C@H](C)[C@@H](CN(C)C(=O)Nc2ccc(F)cc2)Oc2ncc(-c3cccnc3)cc2C1=O,6.1,nt,nt,nt,nt
O=[N+]([O-])c1ccc(CSc2nnc(SCc3ccc(Cl)cc3)s2)cc1,-6.2,2.8,0.2,27.3,55.7*
Cc1ccc(/C=C/C(=O)Nc2ncc(C)s2)o1,6.8,3.8,1.3,30.7,46.4
CCOc1ccc(/C=C/C(=O)c2ccccc2)cc1OC,2.1,-1.4,?,32.3,62.9*
O=C(CSc1nncs1)Nc1nnc(-c2ccccc2)o1,53.5*,4.8,0.0,-2.6,5.7
O=C(O)c1ccccc1C(=O)Nc1ccc(Br)c2cccnc12,5.9,12.8,0.4,36.4,51.5*
O=C(Nc1ccc2[nH]ccc2c1)c1cccs1,2.1,3.2,3.9,20.1,57.7*
Cc1noc(C)c1NC(=O)N(C)C[C@@H]1Oc2ccc(NC(=O)NC(C)C)cc2CC(=O)N([C@@H](C)CO)C[C@@H]1C,10.5,nt,nt,nt,nt
NC(=S)NNc1cccc2cccnc12,65.2*,5.9,1.0,14.4,9.1
COc1cccc(-c2ccc3c(c2)[C@@H]2[C@@H](CCN2C(=O)c2cnccn2)[C@@H](CO)N3)c1,8.7,nt,nt,nt,nt
Cc1cccc2sc(N(CCCN(C)C)C(=O)c3nc4ccccc4s3)nc12,nt,4.0,-1.7,-10.6,-22.4
O=C(O)/C=C\C(=O)Nc1ccccc1C#Cc1ccc(Br)cc1,-8.6,-3.5,2.4,13.7,55.6*
C[C@@H]1CN([C@H](C)CO)S(=O)(=O)c2ccc(-c3cccc(F)c3)cc2O[C@@H]1CN(C)C,-3.4,nt,nt,nt,nt
CCOC(=O)C1=NN(C(=O)COc2ccccc2)C(O)(c2ccc(Cl)cc2)C1 (stereo not given),-3.4,-2.2,-0.4,71.1,121.5*
CC(C(=O)Nc1ccccc1-c1ccccc1)N1CCN(C(=O)c2ccccc2)CC1 (stereo not given),6.4,-0.9,33.7*,8.0,29.8
CCCc1ccc(-c2ccc(-c3noc(-c4ccncc4)n3)cc2)nc1,-17.7,0.3,-0.1,-4.2,-0.2
COc1ccc(CN(C)C[C@@H]2Oc3ccc(NC(=O)C4CC4)cc3CC(=O)N([C@H](C)CO)C[C@H]2C)cc1,-3.4,nt,nt,nt,nt
COc1ccc(C2CC(C)(c3ccc(OC)cc3)Nc3ccccc3N2)cc1 (stereo not given),9.2,-3.6,2.5,37.8,58.1*
COc1ccc(Nc2ncnc3scc(-c4ccc(OC)cc4)c23)cc1,-6.7,4.5,1.6,1.5,12.0
O=C1C(Cl)=C(Nc2ccccc2)C(=O)c2ccccc21,2.2,1.0,-7.0,-6.3,0.3
COCC(=O)Nc1ccc2c(c1)C(=O)N(C)C[C@@H](OC)[C@H](C)CN(C(=O)NC(C)C)[C@@H](C)CO2,-5.4,nt,nt,nt,nt
COc1cccc(/C=N/NC(=O)c2cnccn2)c1,4.6,-3.5,1.5,-75.7*,-82.0
CC1=Nc2ccccc2/C1=C/c1nc(-c2ccc(C)s2)oc1O,-4.9,1.1,1.0,50.6,58.3*
CCC(CC)C(=O)c1c[nH]c(C(=O)NCCc2ccccn2)c1,4.8,1.4,-0.1,-4.0,6.4
SMILES,ARNT TACC3 PPI,HSP90 inh,HIF activator,HSF1 inhib,HSF-1 act
C[C@@H]1CCCCO[C@H](CN(C)S(=O)(=O)c2cccs2)[C@@H](C)CN([C@@H](C)CO)C(=O)c2cc(NS(C)(=O)=O)ccc2O1,+,nt,nt,nt,nt
O=C(Nc1ccc(OCc2ccccc2)cc1)c1cccs1,-7.1,2.7,4.3,-2.5,40.3
COc1ccccc1NC(=O)N(C)C[C@H]1Oc2ncc(C#CCC(C)C)cc2C(=O)N([C@H](C)CO)C[C@H]1C,-5.0,nt,nt,nt,nt
COc1ccc(-n2c(C)cc(C(=O)CSc3ccc(NC(C)=O)cc3)c2C)cc1,-0.2,-6.3,1.0,15.4,17.1
C[C@@H]1CN([C@@H](C)CO)S(=O)(=O)c2ccc(C3=CCCCC3)cc2O[C@H]1CN(C)C(=O)CN(C)C,-13.4,nt,nt,nt,nt
CO[C@H]1CN(C)C(=O)c2cc(NC(=O)Nc3ccccc3)ccc2OC[C@H](C)N(C(=O)CC2CC2)C[C@H]1C,-3.1,nt,nt,nt,nt
COc1cc(/C=C2\SC(=O)N(c3ccc(Cl)cc3)C2=O)cc([N+](=O)[O-])c1O,7.5,66.4*,nt,nt,nt
CN(c1ccccc1)c1ccc(/C=C/[N+](=O)[O-])cc1,0.1,0.7,-3.6,164.4,198.2*
O=C(c1ccc(OC2CCN(CCc3ccccc3)CC2)cc1)N1CCCC(CCCO)C1 (stereo not given),1.4,-4.6,43.8*,-5.4,-4.0
COCCNC(=O)C(=O)NCC1OCCN1S(=O)(=O)c1cc(F)ccc1F (stereo not given),-3.6,-6.8,17.2*,-0.2,-5.7
Cc1ccc(C)c(OCC(=O)O/N=C(\N)c2cccc([N+](=O)[O-])c2)c1,-0.4,2.0,113.7*,6.6,13.4
Cc1ccc(-c2cn(S(=O)(=O)c3ccc(C)cc3)nc2N)cc1,-24.6,-4.3,0.1,26.0,69.7*
Cc1ccc(NC(=O)CSCc2cc(=O)n3cc(C)sc3n2)c(C)c1,-3.1,-1.2,0.1,-59.0*,-69.5
CCOC(=O)/C=C/C(=O)Nc1nccs1,nt,3.9,-1.1,33.1,53.2*
COc1ccc(Nc2ncnc3c2c(C)c(C)n3CCCN(C)C)cc1,13.5,7.0,2.0,-54.5*,-52.3
COc1cc(/C=N/NC(=O)CCN2CCN(Cc3ccccc3)CC2)cc(OC)c1OC,-8.1,-0.3,-0.6,0.0,-12.4
COc1ccc(NC(=O)C2C3C=CC(O3)C2C(=O)O)cc1 (stereo not given),-0.4,-2.5,1.9,-7.5,-3.4
Cc1noc(C)c1S(=O)(=O)Nc1ccc2c(c1)C(=O)N([C@@H](C)CO)C[C@@H](C)[C@H](CN(C)Cc1ccncc1)OCCCC[C@@H](C)O2,-5.5,nt,nt,nt,nt
CC(C)c1ccc(C2CC(c3ccc(Br)cc3)=NN2C(N)=S)cc1 (stereo not given),-6.8,-0.9,2.0,48.4,73.7*
C[C@H]1CN([C@@H](C)CO)C(=O)c2cc(NC(=O)C3CCCCC3)ccc2O[C@H]1CN(C)C,-3.0,nt,nt,nt,nt
CCOc1cc(Br)cc(/C=N/NC(=O)c2cccnc2)c1O,55.7*,-7.2,9.3,-3.1,-5.3
